Numbering of substitutions follows the chain as printed.
How the values were obtained:
Test in all cases: protein-binding microarray (PBM); PBM: ~300 nM protein, 6 mM HEPES pH 7.8, 80 mM KCl, 0.5 mM EDTA, 0.5 mM EGTA, 6% glycerol, 35 ng/ul poly-dIdC, 1% milk, 1 h, room temperature; Ap Aiptasia and Nv Nematostella (sea anemones) / Co Capsaspora / Aq Amphimedon (sponge) / Dm Drosophila / Hu human; RHD is the Rel homology domain; high values mean tight binding
Conditions in all cases: dsDNA, one strand shown
GST-Ap-NF-kB RHD = molecular target: T1, GST-Ap-NF-kB RHD (Exaiptasia pallida (Aiptasia), UniProt A0A913YAJ5 2-422)
T1 sequence: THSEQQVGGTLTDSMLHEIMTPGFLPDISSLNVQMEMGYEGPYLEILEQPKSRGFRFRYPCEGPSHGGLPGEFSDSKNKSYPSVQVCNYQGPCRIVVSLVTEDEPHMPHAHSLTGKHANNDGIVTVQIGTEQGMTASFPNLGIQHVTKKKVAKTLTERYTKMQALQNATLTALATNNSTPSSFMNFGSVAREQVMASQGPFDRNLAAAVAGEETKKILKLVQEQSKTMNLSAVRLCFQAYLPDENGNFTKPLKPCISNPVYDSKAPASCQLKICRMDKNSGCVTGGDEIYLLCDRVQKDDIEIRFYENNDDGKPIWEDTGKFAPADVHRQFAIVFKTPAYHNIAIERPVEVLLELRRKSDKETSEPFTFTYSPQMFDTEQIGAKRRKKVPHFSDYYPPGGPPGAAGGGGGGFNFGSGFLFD

[1] = molecular target: T2, GST-Nv-NF-kB (Cys allele) (Nematostella vectensis, UniProt E5G601 2-411)
T2 sequence: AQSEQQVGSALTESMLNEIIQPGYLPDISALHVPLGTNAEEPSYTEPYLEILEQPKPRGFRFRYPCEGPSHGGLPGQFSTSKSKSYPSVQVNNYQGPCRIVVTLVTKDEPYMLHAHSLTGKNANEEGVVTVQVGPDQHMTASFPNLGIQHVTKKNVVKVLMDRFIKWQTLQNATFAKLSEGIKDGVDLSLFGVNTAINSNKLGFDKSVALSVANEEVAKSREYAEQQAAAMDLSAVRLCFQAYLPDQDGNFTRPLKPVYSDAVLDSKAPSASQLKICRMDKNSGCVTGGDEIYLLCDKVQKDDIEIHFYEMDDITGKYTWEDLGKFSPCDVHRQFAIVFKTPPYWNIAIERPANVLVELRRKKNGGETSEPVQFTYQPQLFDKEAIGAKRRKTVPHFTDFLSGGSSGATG

[2] = molecular target: T3, GST-Nv-NF-kB (Ser allele) (Nematostella vectensis, UniProt A7UNT2 2-411)
T3 sequence: T2 sequence with Q21R, C66S, S207N, E215Q, V217A, E225K, A268E, D399E

GST-Co-NF-kB = molecular target: T4, GST-Co-NF-kB (Capsaspora owczarzaki, UniProt F1ARL5 200-546)
T4 sequence: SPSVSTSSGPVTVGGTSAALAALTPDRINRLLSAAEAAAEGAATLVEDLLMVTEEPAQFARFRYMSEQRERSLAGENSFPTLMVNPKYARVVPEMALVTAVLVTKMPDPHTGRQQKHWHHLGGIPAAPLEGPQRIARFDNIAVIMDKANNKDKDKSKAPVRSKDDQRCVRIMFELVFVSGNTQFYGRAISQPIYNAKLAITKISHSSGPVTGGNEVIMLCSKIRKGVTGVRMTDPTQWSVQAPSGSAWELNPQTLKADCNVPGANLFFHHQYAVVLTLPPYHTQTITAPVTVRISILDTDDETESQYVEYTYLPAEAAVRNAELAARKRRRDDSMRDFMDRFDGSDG

GST-Dm-Relish = molecular target: T5, GST-Dm-Relish (Drosophila melanogaster, UniProt Q94527 99-473)
T5 sequence: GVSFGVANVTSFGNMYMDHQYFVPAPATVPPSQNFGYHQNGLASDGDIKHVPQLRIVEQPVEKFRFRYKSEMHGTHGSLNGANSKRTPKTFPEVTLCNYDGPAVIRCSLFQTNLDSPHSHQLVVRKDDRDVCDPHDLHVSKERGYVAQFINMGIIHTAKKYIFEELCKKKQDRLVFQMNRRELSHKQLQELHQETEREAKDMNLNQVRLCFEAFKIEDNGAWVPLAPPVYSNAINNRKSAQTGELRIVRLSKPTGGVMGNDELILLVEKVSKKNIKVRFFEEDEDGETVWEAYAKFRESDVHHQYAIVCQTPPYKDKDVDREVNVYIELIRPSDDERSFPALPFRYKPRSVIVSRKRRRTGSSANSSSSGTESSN

GST-Aq-NF-kB = molecular target: T6, GST-Aq-NF-kB (Amphimedon queenslandica, UniProt A9Y5G7 2-389)
T6 sequence: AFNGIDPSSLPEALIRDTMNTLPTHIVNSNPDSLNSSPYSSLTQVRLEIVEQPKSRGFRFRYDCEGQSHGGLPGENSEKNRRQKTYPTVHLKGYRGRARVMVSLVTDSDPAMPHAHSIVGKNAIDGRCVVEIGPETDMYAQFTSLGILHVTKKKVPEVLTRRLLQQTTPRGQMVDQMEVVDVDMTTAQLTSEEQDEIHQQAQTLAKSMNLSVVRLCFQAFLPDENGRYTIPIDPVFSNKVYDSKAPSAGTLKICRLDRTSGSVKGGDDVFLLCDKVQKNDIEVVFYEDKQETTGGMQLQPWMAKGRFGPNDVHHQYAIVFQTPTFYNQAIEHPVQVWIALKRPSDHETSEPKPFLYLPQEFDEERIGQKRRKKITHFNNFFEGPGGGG

GST-Hu-p50 = GST-Hu-p50 (Homo sapiens, UniProt P19838 7-356)
GST-Hu-p50, sequence (P19838 7-356): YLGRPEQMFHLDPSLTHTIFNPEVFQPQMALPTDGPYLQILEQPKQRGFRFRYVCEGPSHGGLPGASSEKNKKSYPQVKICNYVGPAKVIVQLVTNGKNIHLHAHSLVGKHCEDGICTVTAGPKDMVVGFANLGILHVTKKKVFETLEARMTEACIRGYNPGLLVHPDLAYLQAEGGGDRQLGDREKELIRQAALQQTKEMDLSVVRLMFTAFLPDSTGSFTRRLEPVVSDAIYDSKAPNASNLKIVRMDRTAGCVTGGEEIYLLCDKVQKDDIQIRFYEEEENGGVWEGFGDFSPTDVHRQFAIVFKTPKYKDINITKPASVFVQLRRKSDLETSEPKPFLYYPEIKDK

CCGATTAACATCAGGGACTTTTATGATGTTAATCGGGTCTTGATTCGCTTGACGCTGCTG
binding signal (GST-Ap-NF-kB RHD): 7.76 z-score | binding signal [1]: 9.97 z-score | binding signal [2]: 9.79 z-score | binding signal (GST-Co-NF-kB): 1.97 z-score | binding signal (GST-Dm-Relish): 8.37 z-score | binding signal (GST-Aq-NF-kB): 7.89 z-score | binding signal (GST-Hu-p50): 6.59 z-score

CCGATTAACATCAGGGGGACTAATGATGTTAATCGGGTCTTGATTCGCTTGACGCTGCTG
binding signal (GST-Ap-NF-kB RHD): 5.06 z-score | binding signal [1]: 4.36 z-score | binding signal [2]: 4.4 z-score | binding signal (GST-Co-NF-kB): 4.79 z-score | binding signal (GST-Dm-Relish): 2.76 z-score | binding signal (GST-Aq-NF-kB): 4.27 z-score | binding signal (GST-Hu-p50): 3.8 z-score

CCGATTAACATCAGGGGGTTTAATGATGTTAATCGGGTCTTGATTCGCTTGACGCTGCTG
binding signal (GST-Ap-NF-kB RHD): 6.88 z-score | binding signal [1]: 5.26 z-score | binding signal [2]: 6.77 z-score | binding signal (GST-Co-NF-kB): 2.64 z-score | binding signal (GST-Dm-Relish): 7.87 z-score | binding signal (GST-Aq-NF-kB): 5.24 z-score | binding signal (GST-Hu-p50): 6.62 z-score

CCGATTAACATCAAGGGGGAGAATGATGTTAATCGGGTCTTGATTCGCTTGACGCTGCTG
binding signal (GST-Ap-NF-kB RHD): 5.78 z-score | binding signal [1]: 6.63 z-score | binding signal [2]: 7.33 z-score | binding signal (GST-Co-NF-kB): 7.92 z-score | binding signal (GST-Dm-Relish): 2.2 z-score | binding signal (GST-Aq-NF-kB): 4.93 z-score | binding signal (GST-Hu-p50): 6.83 z-score

CCGATTAACATCACAGAATTCCCTGATGTTAATCGGGTCTTGATTCGCTTGACGCTGCTG
binding signal (GST-Ap-NF-kB RHD): 5.09 z-score | binding signal [1]: 6.44 z-score | binding signal [2]: 6.81 z-score | binding signal (GST-Co-NF-kB): 3.6 z-score | binding signal (GST-Dm-Relish): 4.28 z-score | binding signal (GST-Aq-NF-kB): 5.42 z-score | binding signal (GST-Hu-p50): 4.93 z-score

CCGATTAACATCAGGGGGGATAATGATGTTAATCGGGTCTTGATTCGCTTGACGCTGCTG
binding signal (GST-Ap-NF-kB RHD): 5.8 z-score | binding signal [1]: 4.93 z-score | binding signal [2]: 5.26 z-score | binding signal (GST-Co-NF-kB): 7.17 z-score | binding signal (GST-Dm-Relish): 4.67 z-score | binding signal (GST-Aq-NF-kB): 4.72 z-score | binding signal (GST-Hu-p50): 5.14 z-score

CCGATTAACATCAGAAATACCCCTGATGTTAATCGGGTCTTGATTCGCTTGACGCTGCTG
binding signal (GST-Ap-NF-kB RHD): 6.58 z-score | binding signal [1]: 6.99 z-score | binding signal [2]: 6.08 z-score | binding signal (GST-Co-NF-kB): 4.66 z-score | binding signal (GST-Dm-Relish): 4.99 z-score | binding signal (GST-Aq-NF-kB): 6.25 z-score | binding signal (GST-Hu-p50): 5.86 z-score

CCGATTAACATCAGAAATCCCCCTGATGTTAATCGGGTCTTGATTCGCTTGACGCTGCTG
binding signal (GST-Ap-NF-kB RHD): 11.2 z-score | binding signal [1]: 10.5 z-score | binding signal [2]: 10.8 z-score | binding signal (GST-Co-NF-kB): 6.78 z-score | binding signal (GST-Dm-Relish): 9.63 z-score | binding signal (GST-Aq-NF-kB): 8.32 z-score | binding signal (GST-Hu-p50): 7.68 z-score

CCGATTAACATCAAATTCCCGGGTGATGTTAATCGGGTCTTGATTCGCTTGACGCTGCTG
binding signal (GST-Ap-NF-kB RHD): 3.33 z-score | binding signal [1]: 3.9 z-score | binding signal [2]: 3.88 z-score | binding signal (GST-Co-NF-kB): 4.43 z-score | binding signal (GST-Dm-Relish): 3.94 z-score | binding signal (GST-Aq-NF-kB): 3.13 z-score | binding signal (GST-Hu-p50): 3.85 z-score

CCGATTAACATCAAACATTCCCCTGATGTTAATCGGGTCTTGATTCGCTTGACGCTGCTG
binding signal (GST-Ap-NF-kB RHD): 6.81 z-score | binding signal [1]: 9.14 z-score | binding signal [2]: 9.23 z-score | binding signal (GST-Co-NF-kB): 7.01 z-score | binding signal (GST-Dm-Relish): 4.9 z-score | binding signal (GST-Aq-NF-kB): 6.75 z-score | binding signal (GST-Hu-p50): 5.95 z-score

CCGATTAACATCAGATTTACCCCTGATGTTAATCGGGTCTTGATTCGCTTGACGCTGCTG
binding signal (GST-Ap-NF-kB RHD): 3.07 z-score | binding signal [1]: 2.72 z-score | binding signal [2]: 3.18 z-score | binding signal (GST-Co-NF-kB): 6.39 z-score | binding signal (GST-Dm-Relish): 2.13 z-score | binding signal (GST-Aq-NF-kB): 3.62 z-score | binding signal (GST-Hu-p50): 3.46 z-score

CCGATTAACATCAACTACCCCCCTGATGTTAATCGGGTCTTGATTCGCTTGACGCTGCTG
binding signal (GST-Ap-NF-kB RHD): 4.79 z-score | binding signal [1]: 2.46 z-score | binding signal [2]: 3.11 z-score | binding signal (GST-Co-NF-kB): 4.43 z-score | binding signal (GST-Dm-Relish): 3.4 z-score | binding signal (GST-Aq-NF-kB): 3.98 z-score | binding signal (GST-Hu-p50): 3.1 z-score

CCGATTAACATCAAATTCCCCCGTGATGTTAATCGGGTCTTGATTCGCTTGACGCTGCTG
binding signal (GST-Ap-NF-kB RHD): 9.52 z-score | binding signal [1]: 8.91 z-score | binding signal [2]: 9.58 z-score | binding signal (GST-Co-NF-kB): 11 z-score | binding signal (GST-Dm-Relish): 8.23 z-score | binding signal (GST-Aq-NF-kB): 7.32 z-score | binding signal (GST-Hu-p50): 7.06 z-score
